For three compounds, thermal shift (delta Tm) results are on record in PubChem BioAssay AID2229 (National Center for Advancing Translational Sciences (NCATS), 2010).

SMILES strings stand for the structures. The source made the active and inactive calls.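 The calls were made as follows: active = a thermal shift above zero, meaning the compound raised the protein's melting temperature; inactive = the rest.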

Chain of Luciferin 4-monooxygenase (Photinus pyralis) (P08659 whole entry, looked up): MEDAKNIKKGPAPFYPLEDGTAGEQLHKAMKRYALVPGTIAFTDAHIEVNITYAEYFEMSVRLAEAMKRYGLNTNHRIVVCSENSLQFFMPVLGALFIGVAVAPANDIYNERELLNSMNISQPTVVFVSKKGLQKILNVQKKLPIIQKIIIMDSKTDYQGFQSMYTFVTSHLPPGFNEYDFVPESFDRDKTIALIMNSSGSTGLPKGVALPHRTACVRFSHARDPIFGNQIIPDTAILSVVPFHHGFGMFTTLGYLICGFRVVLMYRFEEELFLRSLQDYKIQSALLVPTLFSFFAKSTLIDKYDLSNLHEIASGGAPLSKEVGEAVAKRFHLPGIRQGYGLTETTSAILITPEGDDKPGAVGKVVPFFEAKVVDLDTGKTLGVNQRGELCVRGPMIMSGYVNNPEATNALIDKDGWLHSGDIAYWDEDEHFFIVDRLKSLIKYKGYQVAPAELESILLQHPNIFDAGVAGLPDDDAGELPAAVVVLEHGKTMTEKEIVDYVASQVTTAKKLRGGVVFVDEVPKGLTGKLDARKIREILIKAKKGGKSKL

The experiment addresses Luciferin 4-monooxygenase (Photinus pyralis) (UniProt P08659). Put plainly: Thermal Shift Assay for Inhibitors of FLuc (Firefly Luciferase, Photinus pyralis) in Absence of ATP. To be noted: purified FLuc, SYPRO Orange thermal shift, no ATP; at 200 µM; stronger effect = higher value. From the text:
Firefly (Photinus pyralis) luciferase (FLuc) is widely used as a reporter in biological assays. […] In order to determine if FLuc thermal stabilization parallels inhibitor potency, a fluorescence-based thermal denaturation assay was developed in this present study. An environmentally sensitive fluorescence dye, SYPRO Orange (Invitrogen, presently Life Technologies) was utilized to monitor the fluorescence change as a function of temperature. The dye preferentially binds to the hydrophobic regions of the protein, and its high signal-to-noise ratio, large Stokes shift and high excitation wavelength make it ideal for thermal shift application. In this assay, the melting temperature (Tm) (the inflection point of the protein melt transition) was assessed for each sample tested. Differences in the Tm between controls and compound-containing samples were determined (the thermal shift or delta Tm), and compounds were ranked by the degree of their thermal shift at the top concentration (200 uM). […] FLuc catalyzes light production in bioluminescent organisms. The reaction requires luciferin, ATP and O2 as substrate, and it includes the formation of a luciferyl-AMP intermediate and the subsequent production of light, AMP, oxyluciferin and CO2. In this study, PTC124 and analogues were evaluated for their potential to stabilize FLuc in the absence and presence of ATP. This particular BioAssay is in the absence of ATP. See related BioAssay "Thermal Shift Assay for Inhibitors of FLuc (Firefly Luciferase, Photinus pyralis) in the Presence of ATP" See [6] for more details on this assay and related studies. Welch, et al. PTC124 targets genetic disorders caused by nonsense mutations. Nature 447 (2007) 87-91. D.S. Auld, N. Thorne, W.F. Maguire, and J. Inglese, Mechanism of PTC124 activity in cell-based luciferase assays of nonsense codon suppression. […]
Assay Protocol: 1.8 uM FLuc was tested in Tris-acetate buffer (pH 7.6) or phosphate buffer saline (pH 7.4). […] Fluorescence intensity changes (Ex 490/Em 575 nm) were monitored with a charge-coupled device (CCD) camera. […]
Regarding `Nc1ncnc2c1ncn2[C@@H]1O[C@H](COP(=O)(O)OC(=O)c2cccc(-c3noc(-c4ccccc4F)n3)c2)[C@@H](O)[C@H]1O`, the thermal shift (delta Tm) is 28.3 °C (active).

For `NC(=O)c1cccc(-c2noc(-c3ccccc3F)n2)c1`, the thermal shift (delta Tm) is 2.84 °C (active).

For `O=C(O)c1ccc(-c2noc(-c3ccccc3F)n2)cc1`, the thermal shift (delta Tm) is 5.87 °C (active).
